TEAD-YAP inh – TEAD-YAP interaction inhibition; AID 1259422; inhibition, % at 9.12 µM; 640,000 compounds, 1.4% hits; HEK-TIYL cells, TEAD-Gal4/YAP UAS-luciferase luminescence; in the data active = inhibition above about 32%;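 note: 0% = median of test compound wells and 100% = reference inhibitor wells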
FBW7 act – human FBW7 E3 ligase activation, primary screen; AlphaScreen FBW7–phospho-cyclin E peptide binding, activator screen; normalized activity (activation), % at 26.1 µM; 650,000 compounds, 0.13% hits; AID 1259310; in the data active = normalized activity above about 1.9%;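 note: purified mutant Fbw7 with reduced substrate affinity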
MITF inh – human MITF inhibition, primary screen; 650,000 compounds, 0.91% hits; O75030; AlphaScreen MITF homodimerization, bead proximity signal; inhibition, % at 2.6 µM; AID 1259374; in the data active = inhibition above about 50%;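 note: 0% = vehicle wells with protein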
GPR151 activ – activators of human GPR151 | Q8TDV0 | PathHunter beta-arrestin GPR151 cells, luminescence | activation, % at 11.2 µM | 650,000 compounds, 1% hits | AID 1508602; in the data active = activation above about 4.9%;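 note: 0% = median of compound wells and 100% = cells with positive control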
Target sequence (Q8TDV0 whole entry, looked up): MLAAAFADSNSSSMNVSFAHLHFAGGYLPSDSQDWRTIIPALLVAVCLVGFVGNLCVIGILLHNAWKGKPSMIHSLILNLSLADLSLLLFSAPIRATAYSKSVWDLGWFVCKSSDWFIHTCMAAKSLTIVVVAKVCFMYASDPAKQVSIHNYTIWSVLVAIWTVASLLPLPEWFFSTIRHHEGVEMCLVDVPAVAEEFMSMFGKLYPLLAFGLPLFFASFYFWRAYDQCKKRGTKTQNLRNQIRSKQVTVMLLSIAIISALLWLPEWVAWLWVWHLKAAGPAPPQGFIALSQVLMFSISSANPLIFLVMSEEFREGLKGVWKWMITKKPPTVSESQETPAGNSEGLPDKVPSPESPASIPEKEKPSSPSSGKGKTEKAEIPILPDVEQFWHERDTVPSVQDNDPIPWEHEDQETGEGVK
GPR151 conf act – confirmation of human GPR151 activators; shares compounds with GPR151 activ; GPR151 PathHunter beta-arrestin cells, luminescence, 90 min; % of EA-reagent control over plate median; activation, % at 11.2 µM; 6,700 tested, under 10 active;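 active = mean percent activation across replicates above the confirmation screen cutoff of 4.91%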
GPR119 ag – counter-screen for GPR151 activators: effect on human GPR119 | GPR119 PathHunter beta-arrestin cells, luminescence, 90 min; 0 = compound-well median, 100 = enzyme-acceptor control | AID 1508611 | 6,700 compounds, 0.3% hits | activation, % at 11.2 µM | shares compounds with GPR151 activ;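 active = mean percent activation in the counterscreen above 29.09%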;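 note: counterscreen on off-target GPR119 to flag nonselective hits from the GPR151 activator screen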
The depositor's hits bear a star; . = not tested or not shown. An excerpt weighted towards active compounds, which were near 3.5% of everything screened.

SMILES	TEAD-YAP inh	FBW7 act	MITF inh	GPR151 activ	GPR151 conf act	GPR119 ag
O=C(CCc1nnc2ccc(N3CCOCC3)nn12)NCc1ccccc1Cl	-8	0	0	0	.	.
c1ccc(Cn2ncc3c(NC4CCCCCC4)ncnc32)cc1	20	0	19	0	.	.
CC1(C)Cc2ccccc2/C(=C/C(=O)Nc2ccc([N+](=O)[O-])cc2)N1	-5	0	-16	5.5*	1	12
N#Cc1cc(C(=O)c2cc(F)ccc2O)cn(C2CC2)c1=O	12	0	5	5.9*	-1	0
COc1cccc(CNC(=O)CC2C(=O)NCCN2Cc2ccc(C)o2)c1OC (stereo not given)	3	0	1	0	.	.
COc1cccc(C(=O)Nc2nnc(SCC(N)=O)s2)c1	-21	0	-6	-2	.	.
CC(C)(C)NC(=O)CN(Cc1ccccc1)S(=O)(=O)c1ccc(F)cc1	12	0	0	5.3*	0	-2
CCC12C(=O)C(CC)(C(c3ccccc3)=C1c1ccccc1)C1C(=O)N(c3ccccc3F)C(=O)C12 (stereo not given)	-1	0	2	-1	.	.
O=c1nc(SCc2c(F)cccc2Cl)c2c(n1CCCO)CCCC2	-14	0	6	5.1*	0	-9
CCOc1ccc2c(c1)N(C(=O)c1cccc3ccccc13)C(C)(C)c1ssc(=S)c1-2	-4	0	27	0	.	.
CCOc1ccc(N2CSC3=C(C#N)C(c4cccs4)CC(=O)N3C2)cc1 (stereo not given)	-10	0	-13	1	.	.
COC1CCN(c2ncn(-c3ccc(Nc4nccc(-c5cc(F)cc(N(C)C)c5)n4)cc3)n2)CC1	16	0	5	1	.	.
O=C(OCc1nc2ccccc2s1)C1CCN(C2=NS(=O)(=O)c3ccccc32)CC1	-6	0	7	5.6*	1	12
O=[N+]([O-])c1ccc(S(=O)(=O)NCCc2cn3ccsc3n2)cc1	-4	0	-1	-1	.	.
CC(C)(C)C(=O)Nc1nnc(SCC(N)=O)s1	-7	0	5	5.2*	-2	-2
COCc1ccc(C(=O)N2CCC(C(Cc3ccccc3)N(C)C(=O)CN(C)C)CC2)o1 (stereo not given)	-11	0	-1	0	.	.
Cc1cccc(NC(=O)c2ccc(NCCc3ccccc3)c([N+](=O)[O-])c2)c1	6	0	10	6.6*	-1	-4
COc1ccc(C)cc1N(CC(N)=O)S(C)(=O)=O	2	0	-3	7.7*	0	-1
CC(C)(C)c1ccc(C(=O)Nc2ccc3oc(-c4ccc(C(C)(C)C)cc4)nc3c2)cc1	-7	0	9	1	.	.
O=C(O)/C=C\C(=O)Nc1ccc([N+](=O)[O-])cc1	-2	0	-4	8.1*	0	-1
CC(C)(C)c1ccc(NC(=O)COC(=O)c2ccc([N+](=O)[O-])s2)cc1	-10	0	-5	6.1*	-1	-6
Cc1ccc(N(CC(=O)Nc2ccccc2Cl)S(C)(=O)=O)cc1Cl	9	0	-6	3	.	.
Cc1nc2c(C(=O)NCc3ccccn3)cnn2c(C)c1Cc1cccc(Cl)c1	1	0	-12	8.1*	2	12
CCn1c(Cc2ccccc2)nnc1SCC(=O)N1CCCCC1	2	0	7	6.3*	0	4
Cc1cc2nnc(SCC(=O)Nc3sc4c(c3C#N)CCC(C)C4)n2c2ccccc12 (stereo not given)	3	0	22	5.3*	0	4
SMILES	TEAD-YAP inh	FBW7 act	MITF inh	GPR151 activ	GPR151 conf act	GPR119 ag
COc1ccc(-c2nnc3ccc(SCc4ccc(F)cc4)nn23)cc1OC	4	0	-9	4	.	.
O=C(Nc1ccc(Cl)cc1Cl)N[C@H]1C[C@H]2C(=O)N3CCC[C@@H]3C(=O)N2C1	-11	0	10	-1	.	.
Cn1c(=O)c2c(nc(Oc3ccc(Oc4ncc(Cl)cc4Cl)cc3)n2Cc2ccccc2F)n(C)c1=O	7	0	-2	-1	.	.
O=C(c1ccco1)N1CCC(Cn2c(COc3ccccc3)nc3ccccc32)CC1	-23	0	13	7.5*	0	-11
Cc1nc(CN(C)Cc2ccc(C(=O)NCc3ccccc3Cl)c(=O)[nH]2)cs1	-15	0	4	5.2*	0	3
O=C(COC(=O)CCS(=O)(=O)c1ccccc1Cl)NC(=O)NCc1ccco1	2	0	-2	6.4*	2	0
Cc1cccc(C(=O)NCCCN(C)C)c1	-3	0	-2	7.7*	-1	-2
NCCNCCCOc1ccccc1-c1ccccc1	-7	0	15	3	.	.
COc1ccc(CCn2c(=S)[nH]c3cc(C(=O)N4CCC(C(N)=O)CC4)ccc3c2=O)cc1OC	-3	0	14	6.1*	-2	-4
Cc1ccccc1Cn1c(C(=O)O)c(CNCCc2c[nH]c3ccccc23)c2ccccc21	-8	0	1	2	.	.
CCOC(=O)CCNC(=O)N1CCCC(CCC(=O)N(C)CCc2ccccn2)C1 (stereo not given)	-4	0	-6	0	.	.
CC(=O)N1CN(Cc2ccccc2)Cc2c1sc1c2CCCC1	-8	0	1	5.5*	0	-3
O=C(Nc1ccc(Cl)cc1)c1cc(S(=O)(=O)NCCC2=CCCCC2)ccc1F	27	0	9	1	.	.
COC(=O)c1cc(OC)c(OC)cc1NC(=S)N1CCCC1	7	0	3	2	.	.
CCOc1ccc(-n2c(SCC(=O)Nc3ccc(CC)cc3)nc3n[nH]c(C)c3c2=N)cc1	13	0	4	5.3*	2	9
CCCNc1nc(SC)nc2c1cnn2CCNC(=O)c1ccc(F)cc1	5	0	1	0	.	.
Cc1ccc(CN2CCC(N(C)C(C)c3nccs3)CCC2=O)cc1 (stereo not given)	-4	-1	-1	5.2*	1	14
Cc1ccc(N(CC(=O)NCCC(C)C)C(=O)CCC(=O)Nc2ccccn2)cc1	-1	0	6	6.3*	1	-1
CC(C)c1ccc(OCC(=O)NCCCS(=O)(=O)N2CCc3ccccc3C2)cc1	2	0	1	8.2*	1	-1
CCC(C(=O)Nc1cccc(C(C)=O)c1)n1c2ccccc2c2nc(=O)cc(C)n21 (stereo not given)	3	0	8	0	.	.
CC1(C)Cc2ccccc2/C(=C/C(=O)Nc2ccc(Cl)cc2)N1	-2	0	5	-1	.	.
Cc1nn(CC(=O)NCC#N)c(C)c1[N+](=O)[O-]	-4	0	-3	5.0*	0	-3
Nc1cccc(-c2ncc(C(=O)NCCc3ccc(O)cc3)s2)c1	14	0	0	5.5*	0	-1
COc1ccc(C2CC(c3ccc(OC(F)F)cc3)n3ncnc3N2)cc1 (stereo not given)	-1	0	-22	7.4*	1	4
CCCC(=O)NCc1ccc(OC)cc1	-15	0	-2	1	.	.
